# FLuc modulator: inhibits or activates purified firefly luciferase, miR-21 counter-screen | P08659 | purified FLuc, Km substrates, luminescence inhibition | Potency, µM (doses to about 57.5 µM), most hits filed as inhibitors | 360,000 compounds, 6.9% hits | AID 588342; also: nearly all actives have a fitted effect of over 55% in size
# Target sequence (P08659 whole entry, looked up): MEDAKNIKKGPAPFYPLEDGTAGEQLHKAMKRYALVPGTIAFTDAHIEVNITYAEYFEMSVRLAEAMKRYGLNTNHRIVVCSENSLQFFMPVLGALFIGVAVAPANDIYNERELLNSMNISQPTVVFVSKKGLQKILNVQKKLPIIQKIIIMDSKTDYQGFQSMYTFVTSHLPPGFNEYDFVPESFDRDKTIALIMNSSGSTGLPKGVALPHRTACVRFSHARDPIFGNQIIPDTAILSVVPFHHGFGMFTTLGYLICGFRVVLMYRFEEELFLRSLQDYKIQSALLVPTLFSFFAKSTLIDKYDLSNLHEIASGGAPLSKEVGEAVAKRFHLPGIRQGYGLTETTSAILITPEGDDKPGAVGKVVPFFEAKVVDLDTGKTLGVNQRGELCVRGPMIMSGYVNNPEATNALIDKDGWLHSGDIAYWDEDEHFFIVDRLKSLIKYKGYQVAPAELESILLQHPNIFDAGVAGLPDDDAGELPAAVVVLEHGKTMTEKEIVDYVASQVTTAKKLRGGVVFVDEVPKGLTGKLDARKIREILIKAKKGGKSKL
#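 Biochemical qHTS of compounds, final roughly 60 µM downward over six points, against 10 nM purified firefly luciferase using Km concentrations of substrates (10 uM D-luciferin, 10 uM ATP) in Tris acetate pH 7.5 buffer; luminescence output.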
# Rab9 prom act: activators of Rab9 promoter. Huh7 Rab9 promoter-luciferase reporter, luminescence, 24 h. Potency, µM (top dose mostly 9.22 µM), actives largely listed as activators. 320,000 compounds, 2.8% hits. AID 485297; also: nearly all actives have a fitted effect of over 60% in size
#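 Rab9 promoter-driven luciferase in stably transfected Huh7 cells; 1500 cells/well rested 2 h, exposed to compound in DMSO for 24 h at 37 °C, 5% CO2. Luminescence read 10 min after adding luciferase reagent at ambient temperature.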
# SMN2 splice up: increases expression of the SMN2 splice variant; Potency, µM (titrated, usually from 46.1 µM), usual class: activators; HEK293 SMN2-luciferase splicing reporter, luminescence, 30-36 h; 210,000 compounds, 2.8% hits; AID 1458; also: nearly all actives have a fitted effect of over 55% in size
#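 HEK293 cells carry an SMN2 minigene-luciferase reporter in which exon 7 inclusion puts luciferase in frame. Cells were seeded at 2000 cells/well, attached for 10-12 hours, then exposed to compounds for 30-36 hours at 37C before ONE-Glo luminescence.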
# ELG1 genotoxic: inducers of genotoxicity in HEK293T ELG1-luciferase cells; AID 504466; 330,000 compounds, 1.3% hits; Potency, µM (highest dose often 46 µM), most hits filed as activators; HEK293T ELG1-luciferase reporter, luminescence, 16 h; also: nearly all actives have a fitted effect of over 60% in size
#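 ELG1-luciferase HEK293T cells, 2,000/well; compound pinned in; 16 hr, 37 °C, 5% CO2; ONE-Glo, 30 min RT; luminescence on CCD imager.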
# NPC1 prom act: NPC1 promoter activation; Huh7 NPC1 promoter luciferase reporter, 24 h; Potency, µM (highest dose often 9.22 µM), actives largely listed as activators; 320,000 compounds, 2.4% hits; AID 485313; also: nearly all actives have a fitted effect of over 60% in size
#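 Stably transfected Huh7 (NPC1 promoter→luciferase), 1500 cells/well in Opti-MEM + 10% FBS, 2 h settle, then compound 24 h at 37 °C. Luminescence after 10 min with Amplite reagent.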
# Numbers stand for hits; – = inactive; ? = inconclusive; · = not tested or not shown; [ ] = remark or other dose. Compounds with a hit are over-represented: about 7.5% of the library has one in this group of screens. Calls follow the shape of the dose curve; as a rule, active = well fitted curve in the direction sought with a large enough effect; inconclusive = small, poorly fitted or top-dose-only effect, or another doubt; inactive = no such curve, though single readings can be large; an effect the other way counts as inactive or inconclusive.
SMILES,FLuc modulator,Rab9 prom act,SMN2 splice up,ELG1 genotoxic,NPC1 prom act
O=[N+]([O-])c1ccc(S(=O)(=O)Nc2ccc(-c3ccc(N4CCCC4)nn3)cc2)cc1,–,–,·,–,–
CCCSc1nsc(NC(=O)CC)n1,0.675µM,0.112µM,·,?,0.282µM
O=C(Nc1nc2ccccc2[nH]1)C1CCCC1,15µM,1.3µM,11µM,?,1.6µM
Cc1nc(NC(=O)c2ccc(F)cc2)sc1C(=O)Nc1ccc2c(c1)CCC2,13.5µM,–,?,–,–
O=C(c1ccccc1)c1ccc2c(c1)OCCCO2,8.5µM,1.4µM,·,?,1.8µM
O=C(Nc1ccccc1Cl)Oc1ccc(-c2ccccc2)cc1,?,–,·,–,–
CCc1cc(C(=O)c2ccc(OC)cc2)c(N)s1,–,–,·,–,–
O=C(Nc1ccc(F)cc1)Nc1ccc2snnc2c1,24µM,·,–,·,·
COc1ccc(-c2csc(NC(=O)Cc3ccccc3)n2)cc1OC,?,–,·,–[9.26 µM],–
CCN1CCN(C(=O)CNC(=O)c2nn(-c3ccc(OC)cc3)c(=O)c3ccccc23)CC1,4.78µM,–,·,–,–
CC1CCC(=C(C#N)c2nc(-c3cc4ccccc4oc3=O)cs2)CC1 (configuration not stated),2.7µM,4µM,?,6.5µM,3.5µM
O=C1/C(=C/c2ccc(O)c(O)c2)SC(=S)N1Nc1ccccc1,19µM,–,·,–,–
COC(=O)c1ccc(NC(=O)CN2C(=O)CSC2=O)cc1,?,–,–,–,–
CCOC(=O)c1ccc(CNC(=O)c2cc(COc3ccccc3SC)on2)o1,8.5µM,?,·,?,2.5µM
COc1ccc2sc(NC(=O)CC(C)C)nc2c1,11µM,4.5µM,?,18µM,?
Cc1cc(C)cc(NS(=O)(=O)c2ccc(NC(=O)C3CCCCC3C(=O)O)cc2)c1 (configuration not stated),–,–,–,–,–
O=C(O)/C=C/c1ccc(S(=O)(=O)Nc2ccccc2C(=O)Nc2ccc(F)cc2)cc1,12µM,–,·,–,–
Cc1ccc2c(c1)c1cccc3c1n2CCN3CCC(N)=O,6µM,3.2µM,20µM,5µM,3.2µM
NS(=O)(=O)c1ccc(NCC2COc3ccccc3O2)c([N+](=O)[O-])c1 (configuration not stated),–,–,–,–,–
CCOC(=O)C1=C(C)NC(=NC)SC1c1ccccc1 (configuration not stated),–,–,–,–,–
COc1ccc(C(=O)Nc2ccc(N3CCCC3)cc2)cc1OC,5.4µM,4µM,·,?,3.5µM
O=C(Nc1ccc2c(c1)C(=O)N(CC1CCCO1)C2=O)c1ccc(Cl)c(Cl)c1 (configuration not stated),5.4µM,–,–,–,–
Cc1ccc(C)c(NC(=O)CCc2ccc(C)o2)c1,–,–,·,–,–
Cc1cc(C)n(C(=O)c2cc3c(s2)CCCC3)n1,23.9µM,–,–,–,–
CCN1CCN(C(=O)c2ccc(CN(c3ccccc3)S(=O)(=O)c3ccccc3)cc2)CC1,–,–,·,–,–
SMILES,FLuc modulator,Rab9 prom act,SMN2 splice up,ELG1 genotoxic,NPC1 prom act
CC1(C2CC2)NC(=O)N(CC(=O)N2CCN(c3ccccc3Cl)CC2)C1=O (configuration not stated),–,–,·,–,–
COC(=O)Cc1ccc(NC(=S)NCCC(C)C)cc1,16.9µM,–,–,–,–
Cc1cccc(COC(=O)C(Cc2ccccc2)NC(N)=O)c1 (configuration not stated),–,–,·,–,–
COc1cccc(C(=O)Nc2ccc(-c3nc4ccc(C)cc4s3)cc2)c1OC,–,·,·,·,·
CC(=O)CCC(=O)OCC(=O)c1ccc(C(F)(F)F)cc1,–,–,·,–,–
O=C(COc1ccc(-c2ccccc2)cc1)N/N=C/c1cc(O)ccc1Br,11µM,–,–[1.84 µM],–,–
Cc1cccc(NC(=S)N2N=CCC2c2ccccc2)c1 (configuration not stated),21µM,–,–,?,?
CCCCNC(=O)Cn1ncc2c(C)n(Cc3cccc(Cl)c3)c(C)c2c1=O,–,·,–,·,·
C=CCN(CC=C)CCOc1ccc(C)cc1[N+](=O)[O-],24µM,–,–,–,–
O=C(/C=C/c1ccccc1Cl)N1CCCN(C(=O)/C=C/c2ccccc2Cl)CC1,19µM,–,–,–,–
COc1ccc(/C=C2\N=C(SC)N(c3ccccc3OC)C2=O)cc1,?,?,1.3µM,–,–
Cc1cc(NCCN2CCOCC2)n2nc(C)c(-c3ccccc3)c2n1,–,–,–,–,–
O=C(Nc1ccc(F)c(Cl)c1)c1nsc(Cl)c1Cl,2.4µM,2.8µM,·,21µM,2.2µM
COc1ccc(C(=O)COC(=O)c2ccc(N(C)C)cc2)cc1,–,?,–,–,–

# Screening results deposited in PubChem by National Center for Advancing Translational Sciences (NCATS).
